Laboratory results: the supplement of paper PMC10338343
± gives the standard deviation. In all, about 3,700 sequences were measured (“pre-steady-state target cleavage rate”: median about 0.02, highest 2% from about 0.23 on). The full list was thinned out, with the highest values kept by preference.

What follows are sequences tested on MILI (PIWIL2) piRISC loaded with Kctd7 piRNA (26 nt) (assay: pre-steady-state target cleavage rate (min^-1); MIWI and MILI are mouse PIWI proteins and EfPiwi is from a freshwater sponge; tags in brackets are library labels; higher = faster piRNA-guided slicing of the target). Conditions: guide: Kctd7 piRNA 5'p-UGUUAAUCUCUCAGAGAAGGUGACAG; auxiliary factor: 500 nM mouse GTSF1.
Experimental: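 Cleave-'n-Seq: a library of target RNAs (target site embedded in constant flanks, ACAGCATTCCGCGTTAGTGATATCCG... 5' flank; DNA-blocked outside the site) at 0.1 nM was incubated with 1 nM active mouse MILI or MIWI piRISC (synthetic 5'-monophosphorylated piRNA guide) with or without 500 nM mouse GTSF1 at 33 °C for 1 min to 16 h. Uncleaved targets were sequenced and normalised to non-target controls, and the pooled three trials were fitted to a burst-and-steady-state model to give the pre-steady-state cleavage rate (min^-1; k3 is constrained to at most 1e-4). Sequence is the target site only; target names encode pairing extent (gX:gY) and contiguous / 1-mismatch / 2-mismatch / bulge geometry. Fits with R² ≤ 0 are excluded.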

| Sequence | pre-steady-state target cleavage rate |
| --- | --- |
| UAGUCUGUCACCUUCUCUGAGAGACUUAACA | 0.145 ± 0.024 |
| UAGUGAGUCACCUUCUCUGAGAAAUUAACA | 0.132 ± 0.027 |
| UAGUCUGUCACCUUCUCUGAGAGAUAACA | 0.0928 ± 0.025 |
| UAGUCUGUCACCUUCUCUGAGAGAUUAAUCA | 0.258 ± 0.041 |
| UAGUGUGUCACCUUCUCUGAGAGAUUAAUCA | 0.18 ± 0.032 |
| UAGUGUGUCACCUUCUCUGAGAGUUAAACA | 0.146 ± 0.049 |
| UAGUGUGUCACCUUCUCUGAGAGAUUGACA | 0.25 ± 0.063 |
| UAGUCUGUGACGUUCUCUGAGAGAUUAACA | 0.147 ± 0.01 |
| UAGUCUGUCACCUUCUCUGAGAGUAAAACA | 0.0676 ± 0.024 |
| UAGUGACAGACCUUGUCUGACAGAUUAACA | 0.0121 ± 0.0036 |
| UAGUGACAGACGUACUCUGAGAGAUUAACA | 0.014 ± 0.0034 |
| UAGUGAGUACACCUUCUCUGAGAGAUUAACA | 0.237 ± 0.019 |
| UAGUCUGUCACCUUCUCUGAGAGAUUAAACA | 0.147 ± 0.018 |
| UAGUGAGUCACCUUCUCUGAGAGAUAAAGA | 0.00919 ± 0.0072 |
| UAGUCUGUCACCUUCUCUGAGAGGUUAACA | 0.198 ± 0.025 |
| UAGUCUGUCACCUUCUCUGAGAAUUAACA | 0.0747 ± 0.031 |
| UAGUGAGUCACCUACUCUGAGAGAUUUACA | 0.164 ± 0.053 |
| UAGUCUGUCACCUUCUCUGAGAGUUAAACA | 0.328 ± 0.096 |
| UAGUGAGUCACCUUCUCUGAGAGAUUAAACA | 0.33 ± 0.049 |
| UAGUGACUCACCUUCUGUGAGAGUUUAACA | 0.0308 ± 0.01 |
| UAGUCGUGUCACCUUCUCUGAGAGAUUAACA | 0.199 ± 0.01 |
| UAGUGACUCACCUUCUCUGAGAGAUUAAA | 0.13 ± 0.031 |
| UAGUGACAGUCCUUCUCAGAGAGAUUUACA | 0.0138 ± 0.0054 |
| UAGUGACACAGCUUCUCUGAGAGAUAAACA | 0.0211 ± 0.0068 |

| Sequence | pre-steady-state target cleavage rate |
| --- | --- |
| UAGUGACAGUGGAAGACUGACAGAUUUACA | < 0.0001 |
| UAGUGAGUCACCUUCUCUGAGAGAUAUAACA | 0.347 ± 0.046 |
| UAGUGAGUCACCUUCUUGAGAGAUUAACA | 0.0386 ± 0.014 |
| UAGUGACUCACCUUCUCUGAGAGUUUUACA | 0.0214 ± 0.01 |
| UAGUCUGUCACCUUCUCUGAGAGUUUUACA | 0.171 ± 0.054 |
| UAGUCUGUCACCUUCUCAGAGAGAAUAACA | 0.0517 ± 0.017 |
| UAGUGUGUCACCUACUCUGAGACAUUAACA | 0.0742 ± 0.019 |
| UAGUCAGUCACCAUCUCUGAGAGAUUAACA | 0.171 ± 0.0086 |
| UAGUGACACAGGAUCUCUGAGAGAUAUUGA | < 0.0001 |
| UAGUGACUCACCUAGUCUGAGAGAUUAACA | 0.0896 ± 0.0089 |
| UAGUGAGUCACCUUCUCUGAAGAGAUUAACA | 0.0119 ± 0.0044 |
| UAGUCUGUCACCUUCUCUGAGAGACUAACA | 0.149 ± 0.027 |
| UAGUCUGUCACCUUCUGUGAGAGUUUAACA | 0.0702 ± 0.016 |
| UAGUCAGUCACCUUCUCUGAGAGAUUAAGA | 0.135 ± 0.024 |
| UAGUCUGACACCUUCUCUGAGAGUUUAACA | 0.109 ± 0.016 |
| UAGUGACAGUGGAACACUGAGACAUUAACA | < 0.0001 |
| UAGUCUGUCACCUUCUCUGAGAGUAUUAACA | 0.173 ± 0.013 |
| UAGUGACACACCUUCUCUCAGAGAUUAUGA | 0.00858 ± 0.0045 |
| UAGUCUGUCACCUUCUCUGAGAGAUUAACC [g2:g26:cont:t1C] | 0.173 ± 0.013 |
| UAGUCUCUCACCUUCUCUGAGUGAUUAACA | 0.00476 ± 0.0037 |
| UAGUGAGUCACCUUCUCUGAGAGAUUAUCA | 0.197 ± 0.037 |
| UAGUGACACAACCUUCUCUGAGAGAUUAACA | 0.155 ± 0.018 |
| UAGUGUGUCACCGUCUCUGAGAGAUUAACA | 0.113 ± 0.012 |
| UAGUGACACACCUUCUCUGAGAGAUUUAACA | 0.243 ± 0.023 |

| Sequence | pre-steady-state target cleavage rate |
| --- | --- |
| UAGUGACACCACCUUCUCUGAGAGAUUAACA | 0.184 ± 0.017 |
| UAGUGUGUCACCUUCUCUGAGAGAGUAACA | 0.287 ± 0.056 |
| UAGUGACAGACCUUCUCUGAGAAAUUAACA | 0.0522 ± 0.015 |
| UAGUGACACACCUUGUCUGAGACAUUAACA | 0.0978 ± 0.026 |
| UAGUGUGUCACCUUCUCUGAGAGUUUAACA | 0.316 ± 0.078 |
| UAGUGAGUCACCUUCUCAGAGAGAUUAACA | 0.173 ± 0.022 |
| UAGUGACACACCUUCUCUGAGAGAUUACA | 0.0753 ± 0.023 |
| UAGUGACAGUGGAACUCUGACAGAUUAUCA | < 0.0001 |
| UAGUGUGUCACCUUCUCUGAGAGUUUUACA | 0.14 ± 0.046 |
| UAGUGUGCCACCUUCUCUGAGAGAUUAACA | 0.227 ± 0.023 |
| UAGUCCUGUCACCUUCUCUGAGAGAUUAACA | 0.275 ± 0.026 |
| UAGUGUCAGACCUUCUCUGAGAGAUUAACA | 0.108 ± 0.012 |
| UAGUGACUCUCCUUCUGUGAGAGAUUAACA | 0.0558 ± 0.01 |
| UAGUCUGUCACCUUCUCUGAGAAAUUAACA | 0.143 ± 0.018 |
| UAGUGAGUCACCUUCUCUCUGAGAUUAACA | 0.0118 ± 0.0043 |
| UAGUGUGUCACCUACUCUGAGAGAUUAAGA | 0.1 ± 0.023 |
| UAGUGUGUCACCUUCUCUGAGAGAUUGAACA | 0.0931 ± 0.017 |
| UAGUGAGUCCCCUUCUCUGAGAGAUUAACA | 0.214 ± 0.021 |
| UAGUCACACACCUUCUCUGAGAGAUUAACA | 0.168 ± 0.011 |
| UAGUGUGUCACCAACUCUGAGAGAUUUUGA | 0.00551 ± 0.0041 |
| UAGUCUGUCACCCUCUCUGAGAGAUUAACA | 0.238 ± 0.018 |
| UAGUGUGUCACCUUCUCUGAGAGAUUAACG [g2:g25:cont:t1G] | 0.267 ± 0.02 |
| UAGUGUGUCACCUUUCUCUGAGAGAUUAACA | 0.187 ± 0.016 |
